What all share (assay type): functional
Assay [1] concerns the target Solute carrier family 2, facilitated glucose transporter member 1 (Homo sapiens) (UniProt P11166). As to the kind of experiment: ST_JUDE_LEISH: Cytotoxicity at 2uM final concentration against transgenic Leishmania Mexicana promastigotes LmGLUT1 that are glucose transport deficient and complemented with the human glucose transporter GLUT1. Activity is measured by DNA content using SYBR green in vitro.

The target of assay [2] is Hexose transporter 1 (Plasmodium falciparum) (UniProt O97467). As to the kind of experiment: ST_JUDE_LEISH: Cytotoxicity at 2uM final concentration against transgenic Leishmania Mexicana promastigotes LmPfHT that are glucose transport deficient and complemented with the Plasmodium falciparum hexose transporter. Activity is measured by DNA content using SYBR green in vitro.

Assay [3] concerns the target Glucose transporter (Leishmania mexicana) (UniProt O61059). Nature of the assay: ST_JUDE_LEISH: Cytotoxicity at 2uM final concentration against transgenic Leishmania Mexicana promastigotes LmGT2 that are glucose transport deficient and complemented with the L. Mexicana glucose transporter 2. Activity is measured by DNA content using SYBR green in vitro.

Molecules are shown by their SMILES.

Sequence of Solute carrier family 2, facilitated glucose transporter member 1 (Homo sapiens) (P11166 whole entry): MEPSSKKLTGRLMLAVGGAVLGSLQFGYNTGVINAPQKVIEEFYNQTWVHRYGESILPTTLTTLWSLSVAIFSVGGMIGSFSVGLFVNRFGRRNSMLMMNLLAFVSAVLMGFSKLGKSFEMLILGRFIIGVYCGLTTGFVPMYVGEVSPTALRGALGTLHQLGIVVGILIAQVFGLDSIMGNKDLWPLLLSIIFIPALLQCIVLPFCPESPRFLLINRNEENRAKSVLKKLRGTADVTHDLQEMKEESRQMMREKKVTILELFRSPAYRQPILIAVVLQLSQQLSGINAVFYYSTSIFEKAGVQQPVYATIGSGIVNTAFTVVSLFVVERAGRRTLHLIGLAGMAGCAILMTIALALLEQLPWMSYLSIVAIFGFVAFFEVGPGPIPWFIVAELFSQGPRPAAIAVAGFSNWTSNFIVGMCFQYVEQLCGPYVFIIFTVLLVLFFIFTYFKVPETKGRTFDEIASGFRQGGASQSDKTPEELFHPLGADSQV

For the compound `CC(C)C[C@H](NC(=O)c1ccc(F)cc1)C(=O)N[C@H](/C=N/NC(=O)c1ccccc1)CCc1ccccc1`, the inhibition in assay [1] came out at 4.79%; in assay [2], 6.16%; in assay [3] it was 3.91%.

On to `O=C(NC(CCCN1CCC(c2ccccc2)CC1)c1ccc(Cl)c(Cl)c1)c1cc(C(F)(F)F)cc(C(F)(F)F)c1` (configuration not stated), for which the inhibition in assay [1] came to 2.06%; in assay [2], 1.99%; in assay [3], 1.89%.

For `CN1CCN(Cc2nc(-c3ccc4c(Nc5ccc(Oc6ccccc6)cc5)ccnc4c3)cs2)CC1`, the figures for the inhibition in assay [1], in assay [2] and in assay [3] were 2.66%, 2.64% and 1.74%, respectively.

On to `COc1ccc2nccc([C@@H](O)CN3CCC(NCc4cc5ccccc5nn4)CC3)c2c1`, for which the results for the inhibition in assay [1], in assay [2] and in assay [3] were 6.88%, 7.17% and 7.16%, respectively.

As for `CN(c1ccc2c(c1)nc(NC(=O)C1(c3cc(F)ccc3F)CC1)n2C)c1ccnc(Nc2cccc(CS(C)(=O)=O)c2)n1`, the inhibition in assay [1] was -0.91%; in assay [2], 0.33%; in assay [3] it was -1.29%.

As for `FC(F)(F)c1ccc2[nH]ccc(=NN=Cc3ccccc3Cl)c2c1`, the inhibition is 2.85% in assay [1], 1.66% in assay [2] and 1.62% in assay [3].

Take `COc1cc(F)c2nccc([C@@H](O)CN3CCC(NC(=O)OCc4ccccc4)C(F)C3)c2c1` (some centres not stated): the inhibition in assay [1] was found to be 11.6%; in assay [2], 16.3%; in assay [3], 3.75%.

For `N#Cc1ccc(N/C(=N\c2ccc(-c3ccccc3)cc2)NC2CCCc3ccccc32)c(O)c1` (configuration not stated), the inhibition was -1.53% in assay [1], 0.81% in assay [2] and -0.07% in assay [3].

For `CC(C)(C)c1ccc(NC(=O)c2cccc(CN3CCCN(CC4CCCCC4)CC3)c2)cc1`, the inhibition stood at 3.24% in assay [1], 1.77% in assay [2] and 3.88% in assay [3].

With `CC(C)Cn1cc(C2CCN(CCN3CCC(CNC(=O)c4ccc(-c5ccc(C(F)(F)F)cc5)cc4)CC3)CC2)c2ccccc21`, the inhibition in assay [1] stood at 2.78%; in assay [2] it was 3.07%; in assay [3], 2.25%.

On to `O=C(Nc1ccc(C(F)(F)F)cc1)c1ccc(S(=O)(=O)NC2CCN(CC3CCCCC3)CC2)cc1`, for which the results for the inhibition in assay [1], in assay [2] and in assay [3] were 1.19%, 0.54% and -1.52%, respectively.

`CCNC(=O)Nc1ccc(N(C)c2ccnc(Nc3ccc(CS(C)(=O)=O)cc3)n2)cc1`: the results for the inhibition in assay [1], in assay [2] and in assay [3] were 13.5%, 12.2% and 9.58%, respectively.

Turning to `CCCCNC(=O)C(C)NC(=O)c1ccc(O)c(-c2ccc(Cl)c(Cl)c2)c1` (configuration not stated), the inhibition in assay [1] was -0.19%; in assay [2], -0.53%; in assay [3] it was 0.05%.

For the compound `CC(=O)Nc1ccc(C(=O)Nc2ccc(-c3cccc(-c4nc5ccccc5[nH]4)c3)cc2)cn1`, the inhibition is 0.89% in assay [1], 0.79% in assay [2] and -0.56% in assay [3].

As to `O=C(COc1ccccc1)NC1CCN(c2ccnc3cc(Cl)ccc23)C1` (configuration not stated), the inhibition in assay [1] was determined as 0.14%; in assay [2] it was 1%; in assay [3], 1.75%.

For `CCNc1cc(C(=O)N[C@@H](Cc2ccccc2Cl)[C@H](O)CNC2CCCCC2)cc(N2CCCCS2(=O)=O)c1`, the inhibition in assay [1] is 0.03%; in assay [2] it was 0.45%; in assay [3], -2.07%.

As to `CN1CCN(Cc2ccc(OCc3cccc(COc4ccc(CN5CCN(C)CC5)cc4I)c3)c(I)c2)CC1`, the results for the inhibition in assay [1], in assay [2] and in assay [3] were 1.53%, 0.72% and -0.68%, respectively.

Regarding `COc1ccc2c(c1CNCCCCCCNCc1c(OC)ccc3c1CCCC3)CCCC2`, the inhibition in assay [1] was determined as 11.1%; in assay [2] it was 8.33%; in assay [3] it was 7.55%.

As for `Cc1cc(-c2ccc(CNC3Cc4ccccc4C3)cc2)ccc1S(=O)(=O)NCCN1CCCC1`, the figures for the inhibition in assay [1], in assay [2] and in assay [3] were 30.9%, 30.9% and 3.47%, respectively.

On to `CC(C)CCn1c(Sc2ccc(C#N)c([N+](=O)[O-])c2)nnc1-c1cccc(Cl)c1`, for which the inhibition in assay [1] was 9.63%; in assay [2], 9.97%; in assay [3] it was 8.26%.

Turning to `O=C(/C=C/c1ccc(Cl)c(Cl)c1)NCCCCCN1CCC(NC(=O)Nc2ccc(Cl)c(C(F)(F)F)c2)CC1`, the values for the inhibition in assay [1], in assay [2] and in assay [3] were 1.18%, 0.31% and 1.66%, respectively.

Regarding `c1ccc(-c2ccc(CNCCCNc3nc4ccccc4[nH]3)cc2)cc1`, the inhibition in assay [1] is 4.26%; in assay [2], 9.56%; in assay [3] it was 6.92%.

Take `COc1ccc(-c2cccc(NC(=O)c3ccc(C#N)cc3)c2)cc1CN1CCN(C)CC1`: the inhibition in assay [1] is 16.1%; in assay [2] it was 14.8%; in assay [3] it was 11.3%.

Regarding `CCN1CCN(c2cc(C)c3cc(NC(=O)c4ccc(OC)c(OC)c4)ccc3n2)CC1`, the inhibition in assay [1] turned out to be 0.58%; in assay [2] it was 0.53%; in assay [3], 0.24%.

For `CN(Cc1ccccc1)C(=O)CCNS(=O)(=O)c1cc(Br)cnc1N`, the inhibition in assay [1] is 2.6%; in assay [2] it was 3.87%; in assay [3], 6.07%.

Consider `c1cc(CNCCN2CCNCC2)cc(-c2cccc(-c3nc4ccccc4[nH]3)c2)c1`, for which the inhibition in assay [1] was 1.08%; in assay [2] it was 1.4%; in assay [3], 0.14%.

For `CC1CC(NCCCNc2cc(=O)c3ccccc3[nH]2)c2cc(Cl)c(Cl)c(Cl)c21` (configuration not stated), the values for the inhibition in assay [1], in assay [2] and in assay [3] were -1.12%, -1.47% and -2.15%, respectively.

For `CCN(CC)CCN(Cc1ccc(-c2ccc(C(F)(F)F)cc2)cc1)C(=O)Cn1c(CCc2cc(F)cc(F)c2)nc(=O)c2ccccc21`, the results for the inhibition in assay [1], in assay [2] and in assay [3] were 1%, 1.07% and 1.47%, respectively.

As for `O=S(=O)(c1ccccc1)n1ccc2cc(Nc3ncnc4cc(C#C[C@H]5CCCN5)sc34)ccc21`, the inhibition was 2.91% in assay [1], 2.14% in assay [2] and -0.2% in assay [3].

For `CC(Oc1ccc(NC(=O)c2cccs2)cc1)C(=O)c1ccc(Cl)cc1` (configuration not stated), the figures for the inhibition in assay [1], in assay [2] and in assay [3] were 11.3%, 10% and 7.25%, respectively.

For the compound `CC1CN(c2cnn(Cc3cccc(NC(=O)Nc4cccc(C(F)(F)F)c4)c3)c(=O)c2Cl)CC(C)N1` (configuration not stated), the inhibition in assay [1] came to 10.7%; in assay [2], 8.17%; in assay [3] it was 7.73%.

On to `c1ccc(CNc2nc(NCCc3c[nH]cn3)nc(N3CCCC4CCCCC43)n2)cc1` (configuration not stated), for which the inhibition is -1.84% in assay [1], -0.22% in assay [2] and -1.46% in assay [3].

For `COc1ccc(-c2ccc(NC(=O)c3ccc(C#N)cc3)cc2)cc1CN1CCCN(C)CC1`, the inhibition in assay [1] was 3.03%; in assay [2], 3.17%; in assay [3] it was -0.21%.

`CN(C)c1ccc(CN2CCC(CNC(=O)c3cc(-c4ccccc4F)cs3)C2)cc1` (configuration not stated): the inhibition in assay [1] came out at 1.96%; in assay [2], 1.98%; in assay [3], 2.12%.

A word on the inhibition: it is the drop in the measured response relative to a control, in per cent.

Source of the values: ChEMBL document CHEMBL3433997, “St. Jude Leishmania screening dataset” (2016).
